Growth inhibition data for 10 compounds are collected here from PubChem BioAssay (NCI).

About 79,000 compounds went through this panel and 15% of them were active in at least one assay; those are over-represented in the sample as a whole. Unmarked numbers belong to inactive results. Activity calls are given as the source filed them. No stated cut-off is given here; in the data, active means growth inhibition above about 70%; inactive means the rest.

Assay [1] is described as follows: NCI Yeast Anticancer Drug Screen. Data for the rad50 strain (AID 155).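 Further: 0% = growth of vehicle-only cultures of the same strain.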 The note with it: S. cerevisiae rad50 strain growth inhibition, hits give high values. In a few lines: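 Relative growth inhibition (compound vs vehicle) was measured in yeast with a defined repair-gene alteration.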
Assay [2] can be described thus: NCI Yeast Anticancer Drug Screen. Data for the mec2-1 strain (AID 157). Conditions: S. cerevisiae mec2-1 strain, hits give high values. In short, it runs like this: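 Strain: mec2-1 (DNA repair/cell cycle alteration). Compound exposure, then growth measured; inhibition expressed relative to vehicle.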
Assay [3] in a line: NCI Yeast Anticancer Drug Screen. Data for the sgs1 mgt1 strain (AID 161).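 Further: 0% = growth of cultures given vehicle only.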 The note with it: S. cerevisiae sgs1 mgt1 strain, hits give high values. In a few lines: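 Read-out: growth inhibition vs vehicle controls. Cells: mutant yeast strain deficient in DNA damage repair.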
Assay [4] in a line: NCI Yeast Anticancer Drug Screen. Data for the cln2 rad14 strain (AID 165).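 Further: 0% = growth equal to vehicle treated cultures.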 The note with it: S. cerevisiae cln2 rad14 strain, hits give high values. In a few lines: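 Compounds are applied to the cln2 rad14 yeast strain, and growth is then compared with that of vehicle-treated cultures to give inhibition.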
Assay [5] can be described thus: NCI Yeast Anticancer Drug Screen. Data for the bub3 strain (AID 167). Conditions: S. cerevisiae bub3 mutant strain, hits give high values. In a few lines: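 Screening used yeast with an engineered genetic alteration affecting cell cycle control. Compound-exposed cultures were compared with vehicle cultures, and reduced growth was taken as inhibition.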
Assay [6] is described as follows: NCI Yeast Anticancer Drug Screen. Data for the mlh1 rad18 strain (AID 175). Conditions: S. cerevisiae mlh1 rad18 strain growth inhibition, hits give high values. In short, it runs like this:
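Read-out is yeast growth inhibition, calculated against vehicle-only controls. The compound was applied to a strain engineered with DNA damage repair alterations.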

Where [7] appears, read: at 5.0 µM (retest, dose inferred, filed as 0.5).
Setting [8] is: at 50.0 µM (retest, dose inferred, filed as 5.0).

Take `CCN(CC)CCCNc1c2c(Cl)cc(Cl)cc2nc2nc(=O)[nH]c(C)c12`: the growth inhibition was 9% in assay [1] (setting [7]); 12% in assay [1] (setting [8]); 8.75% in assay [1] (at 50.0 µM); 8% in assay [2] (setting [7]); 16% in assay [2] (setting [8]); 0.9% in assay [2] (at 50.0 µM). The growth inhibition was -28% in assay [3] (setting [7]); 6% in assay [3] (setting [8]); 8.8% in assay [3] (at 50.0 µM); -13% in assay [4] (setting [7]); 4% in assay [4] (setting [8]); 39% in assay [4] (at 50.0 µM). For the same compound, the growth inhibition in assay [5] (setting [7]) is -19%; in assay [5] (setting [8]), 8%; in assay [5] (at 50.0 µM), 34.5%; in assay [6] (setting [7]), 7%; in assay [6] (setting [8]), 17%; in assay [6] (at 50.0 µM), 42.2%.

With `COc1ccc(C(=O)C2C(=O)C(=O)OC2C2OC(=O)C(=O)C2C(=O)c2ccc(OC)cc2)cc1` (stereo not given), the growth inhibition is -1% in assay [1] (setting [7]); 2% in assay [1] (setting [8]); -9.6% in assay [1] (at 50.0 µM); -3% in assay [2] (setting [7]); -3% in assay [2] (setting [8]); -7.3% in assay [2] (at 50.0 µM). Further, the growth inhibition in assay [3] (setting [7]) was 0%; in assay [3] (setting [8]), 2%; in assay [3] (at 50.0 µM), -8.2%; in assay [4] (setting [7]), -4%; in assay [4] (setting [8]), 1%; in assay [4] (at 50.0 µM), -15.3%. Moreover, the growth inhibition in assay [5] (setting [7]) was 0%; in assay [5] (setting [8]), -5%; in assay [5] (at 50.0 µM) it was 3.05%; in assay [6] (setting [7]), 0%; in assay [6] (setting [8]) it was -1%; in assay [6] (at 50.0 µM), -15.7%.

`O=C1CSC(=Nc2ccc(F)cc2F)N1Cc1cccs1`: the growth inhibition in assay [1] (setting [7]) was 44%; in assay [1] (setting [8]) it was 92% (active); in assay [1] (at 50.0 µM), 80.2% (active); in assay [2] (setting [7]), 36%; in assay [2] (setting [8]), 98% (active); in assay [2] (at 50.0 µM) it was 78.2% (active). Also, the growth inhibition in assay [3] (setting [7]) was 39%; in assay [3] (setting [8]), 98% (active); in assay [3] (at 50.0 µM), 90.5% (active); in assay [4] (setting [7]), 25%; in assay [4] (setting [8]), 63%; in assay [4] (at 50.0 µM) it was 50.1%. Besides, the growth inhibition is 41% in assay [5] (setting [7]); 61% in assay [5] (setting [8]); 86.2% (active) in assay [5] (at 50.0 µM); 47% in assay [6] (setting [7]); 98% (active) in assay [6] (setting [8]); 84.6% (active) in assay [6] (at 50.0 µM).

Turning to `CC(=O)Oc1ccc(C)c(C(C)C(Cl)(Cl)Cl)c1` (stereo not given), the growth inhibition in assay [1] (setting [7]) was 0%; in assay [1] (setting [8]), 30%; in assay [1] (at 50.0 µM) it was 65%; in assay [2] (setting [7]), -5%; in assay [2] (setting [8]), 50%; in assay [2] (at 50.0 µM) it was 42.8%. The growth inhibition is 12% in assay [3] (setting [7]); 26% in assay [3] (setting [8]); 58.3% in assay [3] (at 50.0 µM); 8% in assay [4] (setting [7]); 13% in assay [4] (setting [8]); 52.5% in assay [4] (at 50.0 µM). The growth inhibition in assay [5] (setting [7]) is -6%; in assay [5] (setting [8]), 4%; in assay [5] (at 50.0 µM) it was 60%; in assay [6] (setting [7]), 0%; in assay [6] (setting [8]), 27%; in assay [6] (at 50.0 µM), 81.2% (active).

As to `CCOC(=O)c1c(C)n(C)c2c1nnc1ccccc12`, the growth inhibition was 16% in assay [1] (setting [7]); 85% (active) in assay [1] (setting [8]); 64.7% in assay [1] (at 50.0 µM); 15% in assay [2] (setting [7]); 79% (active) in assay [2] (setting [8]); 51.1% in assay [2] (at 50.0 µM). Also, the growth inhibition is 19% in assay [3] (setting [7]); 82% (active) in assay [3] (setting [8]); 59% in assay [3] (at 50.0 µM); 12% in assay [4] (setting [7]); 69% in assay [4] (setting [8]); 55.2% in assay [4] (at 50.0 µM). In addition, the growth inhibition in assay [5] (setting [7]) was 1%; in assay [5] (setting [8]), 73% (active); in assay [5] (at 50.0 µM), 46%; in assay [6] (setting [7]), 7%; in assay [6] (setting [8]) it was 83% (active); in assay [6] (at 50.0 µM), 57.1%.

On to `O=[N+]([O-])c1ccc(Sc2ccc([N+](=O)[O-])o2)o1`, for which the growth inhibition in assay [1] (setting [7]) was 93% (active); in assay [1] (setting [8]), 99% (active); in assay [1] (at 50.0 µM), 99.2% (active); in assay [2] (setting [7]), 94% (active); in assay [2] (setting [8]) it was 100% (active); in assay [2] (at 50.0 µM) it was 99.5% (active). In addition, the growth inhibition is 97% (active) in assay [3] (setting [7]); 100% (active) in assay [3] (setting [8]); 99.4% (active) in assay [3] (at 50.0 µM); 71% (active) in assay [4] (setting [7]); 99% (active) in assay [4] (setting [8]); 99.2% (active) in assay [4] (at 50.0 µM). Also, the growth inhibition was 96% (active) in assay [5] (setting [7]); 99% (active) in assay [5] (setting [8]); 99.5% (active) in assay [5] (at 50.0 µM); 98% (active) in assay [6] (setting [7]); 99% (active) in assay [6] (setting [8]); 99.1% (active) in assay [6] (at 50.0 µM).

Take `COc1cc(/C=C/C(=N\NC(=O)c2ccccc2)c2sc(Nc3ccc(Cl)c(Cl)c3)nc2C)ccc1O`: the growth inhibition is 49% in assay [1] (setting [7]); 49% in assay [1] (setting [8]); 91.2% (active) in assay [1] (at 50.0 µM); 29% in assay [2] (setting [7]); 29% in assay [2] (setting [8]); 89.8% (active) in assay [2] (at 50.0 µM). For the same compound, the growth inhibition was 52% in assay [3] (setting [7]); 52% in assay [3] (setting [8]); 89.7% (active) in assay [3] (at 50.0 µM); 14% in assay [4] (setting [7]); 14% in assay [4] (setting [8]); 88.2% (active) in assay [4] (at 50.0 µM). The growth inhibition in assay [5] (setting [7]) is 28%; in assay [5] (setting [8]), 28%; in assay [5] (at 50.0 µM), 90.5% (active); in assay [6] (setting [7]) it was 30%; in assay [6] (setting [8]), 30%; in assay [6] (at 50.0 µM) it was 88.9% (active).

With `FC(F)(F)c1ccc(NC(=S)SCc2ccc(Cl)cc2)cc1`, the growth inhibition in assay [1] (setting [7]) is 8%; in assay [1] (setting [8]), 99% (active); in assay [1] (at 50.0 µM) it was 99.3% (active); in assay [2] (setting [7]) it was 5%; in assay [2] (setting [8]) it was 99% (active); in assay [2] (at 50.0 µM), 99.7% (active). Further, the growth inhibition was 13% in assay [3] (setting [7]); 99% (active) in assay [3] (setting [8]); 99.5% (active) in assay [3] (at 50.0 µM); -3% in assay [4] (setting [7]); 98% (active) in assay [4] (setting [8]); 99.4% (active) in assay [4] (at 50.0 µM). The growth inhibition in assay [5] (setting [7]) was 26%; in assay [5] (setting [8]) it was 99% (active); in assay [5] (at 50.0 µM), 99.5% (active); in assay [6] (setting [7]), 17%; in assay [6] (setting [8]), 99% (active); in assay [6] (at 50.0 µM), 99.5% (active).

Regarding `O=C(NC1=Nc2c(ncn2COCCO)S(=O)(=O)[N-]1)c1ccccc1.[Ag+]`, the growth inhibition in assay [1] (setting [7]) is 100% (active); in assay [1] (setting [8]), 99% (active); in assay [1] (at 50.0 µM), 98.3% (active); in assay [2] (setting [7]), 100% (active); in assay [2] (setting [8]), 100% (active); in assay [2] (at 50.0 µM) it was 98.2% (active). For the same compound, the growth inhibition in assay [3] (setting [7]) was 99% (active); in assay [3] (setting [8]), 99% (active); in assay [3] (at 50.0 µM) it was 98.5% (active); in assay [4] (setting [7]), 99% (active); in assay [4] (setting [8]), 99% (active); in assay [4] (at 50.0 µM), 86% (active). In addition, the growth inhibition in assay [5] (setting [7]) was 100% (active); in assay [5] (setting [8]), 99% (active); in assay [5] (at 50.0 µM) it was 98.3% (active); in assay [6] (setting [7]) it was 99% (active); in assay [6] (setting [8]) it was 99% (active); in assay [6] (at 50.0 µM), 97.3% (active).

On to `CCN(CC)CCNc1cc(C)nc2c1ccc1c2ccc2c(NCCN(CC)CC)cc(C)nc21`, for which the growth inhibition in assay [1] (setting [7]) was -3%; in assay [1] (setting [8]), 96% (active); in assay [1] (at 50.0 µM) it was 62.3%; in assay [2] (setting [7]) it was 18%; in assay [2] (setting [8]), 98% (active); in assay [2] (at 50.0 µM), 98% (active). Moreover, the growth inhibition in assay [3] (setting [7]) was -3%; in assay [3] (setting [8]), 96% (active); in assay [3] (at 50.0 µM), 54.5%; in assay [4] (setting [7]) it was -16%; in assay [4] (setting [8]) it was 95% (active); in assay [4] (at 50.0 µM), 93% (active). The growth inhibition in assay [5] (setting [7]) was -2%; in assay [5] (setting [8]) it was 90% (active); in assay [5] (at 50.0 µM), 96% (active); in assay [6] (setting [7]), -3%; in assay [6] (setting [8]), 97% (active); in assay [6] (at 50.0 µM) it was 96.4% (active).
